From PubChem BioAssay AID623868 (Vanderbilt High Throughput Screening Facility, 2012)
In all, about 2,100 compounds went through this assay and about 760 (36%) were called active.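 How the source made its calls: active means thallium-flux fluorescence traces judged by eye to show enhanced or reduced glutamate response, manual score 1 or -1, so both directions (some results past the limit were not filed as active); inactive means the rest, including fluorescent or raised-baseline compounds.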 A selection follows.

Assay: non-GIRK thallium flux modulation in mGlu8 cells, confirmation, counter-screen for GIRK activator project, cell-based, HEK-293 rmGlu8, no GIRK (AID 623868);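 further: extra codes mark interference with 3 for fluorescent and 4 for baseline rise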
Conditions: thallium flux fluorescence, at 10 µM, actives lie on both sides, codes: 1 enhancer, -1 blocker, 0 none, thallium stimulus containing EC20 glutamate
For `Cn1c(SCC(=O)N2c3ccccc3CCc3ccccc32)nnc1-c1ccc(O)cc1`, the manual score was 0 (inactive). In the case of `CCOc1ccc(OCCSc2nc3ccccc3[nH]2)cc1`, the manual score is reported as 0 (inactive). For `C=COCCNC(=O)Nc1ccc(Cl)c(Cl)c1`, the manual score was 0 (inactive). For `O=C(NC(=S)Nc1ccc(N2CCCCC2)cc1)c1ccco1`, the manual score was 1 (active). In the case of `O=C(NNC(=O)c1cccnc1SCc1cccc([N+](=O)[O-])c1)c1ccccn1`, the manual score is reported as 1 (active). For `CCOc1ccc(NC(=O)CCC(=O)c2ccc(-c3ccccc3)cc2)cc1`, the manual score was 0 (inactive). In the case of `CCCSc1nc(C)nc2c1c(=O)n(C)c(=O)n2C`, the manual score is reported as 0 (inactive). With `O=C(CN1C(=O)c2ccccc2C1=O)Nc1sc2c(c1C(=O)NCC1CCCO1)CCC2` (centres undefined) the manual score was 0 (inactive). For `Cc1ccc(C(=O)NC(=S)Nc2ccccc2C(F)(F)F)cc1`, the manual score was 1 (active). For `CN1C(=O)NC(c2ccccc2)C2=C1CN(Cc1ccccc1)C2=O` (centres undefined), the manual score was 0 (inactive). For `CC1CCCN(S(=O)(=O)c2ccc(C(=O)Nc3nnc(-c4ccccc4Cl)o3)cc2)C1` (centres undefined), the manual score was 1 (active). For `CC1CC(C)CN(CCCn2c(=S)[nH]c3ccccc3c2=O)C1` (centres undefined), the manual score was 1 (active). In the case of `O=C(CSc1nc2ccccc2n1CCc1ccccc1)N1CCOCC1`, the manual score is reported as 0 (inactive). With `Cc1ccccc1C(=O)NNC(=S)NC(=O)c1ccccc1` the manual score was 1 (active). In the case of `CCCn1c(O)c(N=NC(=O)c2ccco2)c2ccccc21`, the manual score is reported as 1 (active). For `Cn1cccc1-c1nc2ccc(NC(=O)c3cccs3)cc2[nH]1`, the manual score was 0 (inactive). In the case of `O=C(/C=C/c1ccc(Cl)cc1)NC(=S)NN1CCCCC1c1cccnc1` (centres undefined), the manual score is reported as 0 (inactive). In the case of `CC(=O)Nc1ccc(C(=O)CSc2nc3ccc(C)cc3[nH]2)cc1`, the manual score is reported as 0 (inactive). In the case of `CCOC(=O)CSc1cccc2cccnc12`, the manual score is reported as 1 (active). With `COc1ccc(OC)c(-c2c3cc(O)c(=O)cc-3oc3cc(O)c(O)cc23)c1` the manual score was 0 (inactive). In the case of `CCC1CCCCN1C(=S)NC(=O)c1ccc([N+](=O)[O-])cc1` (centres undefined), the manual score is reported as 1 (active). In the case of `Cc1ccc(C(=O)CC(=O)c2cc(Cl)ccc2O)cc1`, the manual score is reported as 0 (inactive). With `CSCSC1=C(C#N)C(c2ccccc2Cl)C(C(C)=O)=C(C)N1` (centres undefined) the manual score was -1 (active). For `COc1ccc(NC(=S)NC(NC(=O)/C=C/c2ccccc2)C(Cl)(Cl)Cl)cc1` (centres undefined), the manual score was 0 (inactive). In the case of `COc1cc(NC(=O)CS(=O)(=O)c2ccc(C)cc2)cc(OC)c1OC`, the manual score is reported as 0 (inactive). In the case of `Cc1ccc(Cn2c(SCC(=O)NCC3CCCO3)nc3c(sc4ccccc43)c2=O)cc1` (centres undefined), the manual score is reported as 0 (inactive). In the case of `CCc1cc(C(N)=O)c(NC(=O)c2ccc(OC)cc2)s1`, the manual score is reported as 0 (inactive). For `COc1cc(NC(=O)CCn2c(=O)[nH]c3ccsc3c2=O)cc(OC)c1`, the manual score was 0 (inactive). With `N#CC1=C(N)SC(N)=C(C#N)C1CCc1ccccc1` the manual score was 0 (inactive). In the case of `CCOc1ccccc1C(=O)N1c2ccccc2Sc2ccccc21`, the manual score is reported as 0 (inactive). With `O=C(CN1CCCCC1)Nc1cccc(Oc2ccccc2)c1` the manual score was 0 (inactive). In the case of `CCOc1ccccc1C1CC(=O)NC(SCC)=C1C#N` (centres undefined), the manual score is reported as 0 (inactive). For `CC1=NN(C(N)=S)C(=O)C1N=Nc1ccc(C)cc1C` (centres undefined), the manual score was 1 (active). In the case of `CCCn1nnnc1NC(=O)c1ccc2ccccc2c1`, the manual score is reported as 1 (active). With `O=C(Oc1c(Cl)cc(Cl)c2cccnc12)c1ccco1` the manual score was 1 (active). For `CCN(CC(=O)c1c(N)n(C)c(=O)n(C)c1=O)c1cccc2ccccc12`, the manual score was 0 (inactive). With `CC(Oc1ccc(Cl)cc1)C(=O)NNC(=S)NC(=O)c1ccco1` (centres undefined) the manual score was 1 (active). In the case of `COc1cccc(-c2nnc(Nc3nc4c(F)cccc4s3)o2)c1`, the manual score is reported as 1 (active). With `CC(=O)c1c(C)[nH]c(C(=O)CSc2ncnc3sc(-c4ccccc4)cc23)c1C` the manual score was 1 (active). For `COC(=O)Nc1nnc(Cc2ccc(Cl)cc2)s1`, the manual score was 0 (inactive). With `CCOC(=O)C1=NNC(C(=O)c2ccc(OC)cc2)C1c1ccccc1` (centres undefined) the manual score was 0 (inactive). For `CCOc1ccc(-c2cc(C)n3nc(C(N)=O)cc3n2)cc1`, the manual score was 0 (inactive). With `CCOC(=O)N1CCN(C(=O)c2oc3ccc(S(=O)(=O)N4CC(C)CC(C)C4)cc3c2C)CC1` (centres undefined) the manual score was 0 (inactive). With `COc1ccccc1C(=O)NNC(=S)NC(=O)c1sc2ccccc2c1Cl` the manual score was 1 (active). In the case of `Cc1cccc(/C=c2\s/c(=C\C(=O)C(C)(C)C)[nH]c2=O)c1`, the manual score is reported as 0 (inactive). In the case of `COc1ccc(-c2nn(-c3ccccc3)cc2/C=N/n2cnnc2)cc1OC`, the manual score is reported as 0 (inactive). For `CC(/C=N/n1c(-c2ccco2)n[nH]c1=S)=C\c1ccccc1`, the manual score was 1 (active). With `Cc1cccc(/C=C/C(=O)c2cc(Br)ccc(=O)c2O)c1` the manual score was 1 (active). With `CC(C)C(=O)Nc1cccc(NC(=O)c2cc3ccccc3o2)c1` the manual score was 0 (inactive). With `CC1=C(C(=O)Nc2cccnc2)C(c2ccc3c(c2)OCO3)C2=C(CCCC2=O)N1` (centres undefined) the manual score was 0 (inactive). With `C=CCN(CC=C)C(=S)NC(=O)/C=C/c1ccc(C)cc1` the manual score was 1 (active). In the case of `Fc1ccccc1CNC(=S)Nc1ccc(Cl)cc1`, the manual score is reported as 0 (inactive). With `O=C(N/N=C1/C(=O)c2cccc3cccc1c23)c1ccc(Cl)cc1` the manual score was 1 (active). With `O=C(NCCCN1CCN(c2cccc(Cl)c2)CC1)c1cccc(N2CCCC2=O)c1` the manual score was 0 (inactive). With `CCOC(=O)C1=C(C)NC(=O)NC1c1ccc(Br)o1` (centres undefined) the manual score was 0 (inactive). In the case of `CC(C)OCCCn1c(=S)[nH]c2cc3c(cc2c1=O)OCO3`, the manual score is reported as 1 (active). For `CC12CCC(C(=O)N(CSC(=S)N/N=C\c3ccccc3)C1=O)C2(C)C` (centres undefined), the manual score was 1 (active). In the case of `CCCOc1cccc(-c2cc(-c3n[nH]c(=S)n3CC)c3ccccc3n2)c1`, the manual score is reported as 1 (active). In the case of `CCOc1ccccc1-c1c2cc(O)c(=O)cc-2oc2cc(O)c(O)cc12`, the manual score is reported as 0 (inactive). With `OC(CNCC1CCCO1)Cn1c2ccc(Br)cc2c2cc(Br)ccc21` (centres undefined) the manual score was 0 (inactive). In the case of `Cc1ccc(C(C(=O)NC2CCCC2)N2CCCC(C)C2)cc1` (centres undefined), the manual score is reported as 0 (inactive). In the case of `COC(=O)CSc1nc2ncccc2[nH]1`, the manual score is reported as 0 (inactive). For `c1ccc2c(N3CCCCCC3)nc(-c3ccncc3)nc2c1`, the manual score was 0 (inactive). For `Cc1cc(N2C(=O)C(O)=C(C(=O)c3ccc(C)o3)C2c2cccs2)no1` (centres undefined), the manual score was -1 (active). For `COc1ccc(NC(=S)Nc2ccc(OCc3ccccc3)cc2)cc1OC`, the manual score was 0 (inactive). With `Cc1ccc(CC(=O)N2CCN(c3cccc(C(F)(F)F)c3)CC2)cc1` the manual score was 0 (inactive). For `COc1ccc(CNC(=O)C(C#N)c2nc3ccccc3nc2N2CCCC2)cc1` (centres undefined), the manual score was 3 (inactive). With `CCCCCn1c(NCc2ccco2)nc2ccccc21` the manual score was 0 (inactive). With `Oc1c(N=Nc2ccccn2)ccc2ccccc12` the manual score was 1 (active).
